The text below walks through data of PubChem BioAssay (NCATS).

Where “and” joins values, the source holds several entries; their conditions need not be identical. Identical values can stand only once. Results filed as inconclusive are left out. Calls of active or inactive are those of the source. Calls follow the shape of the dose curve; as a rule, active = well fitted inhibition curve with a large enough effect; inconclusive = small, poorly fitted or top-dose-only effect; inactive = no such curve, though single readings can be large or run the other way.
Potency is read from the fitted curve at half-maximal effect.

A short description of the assay: Primary qHTS for inhibitors of nuclear receptor binding SET domain protein 2 (NSD2) in an RCH-ACV wild type WT cells (2C) (AID 1645877). Also: nearly all actives have a fitted effect of over 70% in size. The conditions noted are these: RCH-ACV (leukaemia line) NSD2 WT (2C) viability, CellTiter-Glo, 72 h; series mostly up to 44.9 µM.
Take `Clc1ccc(Nc2nnc(Cc3ccncc3)c3ccccc23)cc1`: the Potency was 13.3 µM (active) and 8.33 µM (active).

Turning to `OC(CCN1CCCCC1)(c1ccccc1)C1CC2C=CC1C2` (stereo not drawn), the Potency result is “inactive”. Turning to `O=C(Nc1nc2ccccc2n1CCN1CCOCC1)c1cccc([N+](=O)[O-])c1`, the Potency entry was “inactive”. As for `COc1ccc(C2=N[C@H](c3ccc(Cl)cc3)[C@H](c3ccc(Cl)cc3)N2C(=O)N2CCNC(=O)C2)c(OC(C)C)c1`, the Potency was 18.6 µM (active). For the compound `Cc1ccc(-n2nc(C(C)(C)C)cc2NC(=O)Nc2ccc(OCCN3CCOCC3)c3ccccc23)cc1`, the Potency was 21.1 µM (active). With `COc1ccc2c3n(c(=NC(=O)c4cccnc4)nc2c1OC)CCN3`, the Potency is 0.186 µM (active). Take `N#Cc1ccc(C(c2ccc(C#N)cc2)n2cncn2)cc1`: the Potency result is “inactive”. The value for `CO[C@@H]1[C@H](N(C)C(=O)c2ccccc2)C[C@H]2O[C@]1(C)n1c3ccccc3c3c4c(c5c6ccccc6n2c5c31)C(=O)NC4` was 1.3 µM (active) and 525 nM (active). The value for `OCCC#Cc1nc(-c2ccc(F)cc2)c(-c2ccncc2)n1CCCc1ccccc1` was 18.4 µM (active) and 9.34 µM (active); that for `CNC(=O)c1ccccc1Sc1ccc2c(/C=C/c3ccccn3)n[nH]c2c1` was 531 nM (active) and 1.03 µM (active) and 833 nM (active). The value for `NS(=O)(=O)c1cc2c(cc1Cl)NC=NS2(=O)=O` was “inactive”. Turning to `O=C1CCc2cc(OCCCCc3nnnn3C3CCCCC3)ccc2N1`, the Potency is 21.1 µM (active). The value for `Cc1c(CCOc2ccc(C(=O)O)cc2)c2cc(Cl)ccc2n1C(c1ccccc1)c1ccccc1` was “inactive”.
